High-throughput results (PubChem BioAssay)
In the library only some 0.5% were active in any assay of this set; here they are far more common.
ERK EGF block – blocks ERK signaling stimulated by EGF; HEK293-V1b, EGF-stimulated phospho-ERK AlphaScreen; Potency, µM (doses to about 11.5 µM), without a hit: at the top dose activity change, negative = inhibition, usual class: inhibitors; hit rate 0.41% among 130,000;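 further: potency means the concentration at half of the fitted maximal effect; plate controls were stimulated vehicle wells for no effect and unstimulated vehicle basal for full effect; nearly all actives have a fitted effect of over 55% in size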
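Readout: AlphaScreen signal for phosphorylated ERK in lysed HEK293 cells stably expressing V1b. Stimulus 25 nM EGF, 5 min, following 30 min compound exposure. Data scaled to DMSO basal and full EGF activation.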
GoLoco inh red – blocks human Gai1 binding to RGS12 GoLoco peptide, red readout; P63096; Gai1:RGS12 GoLoco peptide FP, rhodamine, 10 min; Potency, µM (doses to about 61.6 µM), inactives show at the top dose activity, negative = inhibition, most hits filed as inhibitors; hit rate 0.44% among 230,000; active means well fitted inhibition curve with a large enough effect, not every such curve was filed as active; inactive means no such curve, though single readings can be large or run the other way; further: potency means the concentration at half of the fitted maximal effect; on the % scale 0 is the no-effect control and ±100 the full control effect; nearly all actives have a fitted effect of over 30% in size
Target sequence (P63096 whole entry, looked up): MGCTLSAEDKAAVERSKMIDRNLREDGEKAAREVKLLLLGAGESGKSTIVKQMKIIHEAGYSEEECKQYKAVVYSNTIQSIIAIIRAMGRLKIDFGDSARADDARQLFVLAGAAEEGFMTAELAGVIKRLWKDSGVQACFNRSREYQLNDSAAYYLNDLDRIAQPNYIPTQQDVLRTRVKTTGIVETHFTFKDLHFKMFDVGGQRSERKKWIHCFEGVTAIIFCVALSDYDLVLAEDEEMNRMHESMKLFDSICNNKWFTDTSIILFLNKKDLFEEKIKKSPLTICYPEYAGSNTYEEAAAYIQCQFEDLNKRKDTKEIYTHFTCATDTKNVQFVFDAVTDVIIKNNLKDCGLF
CBFb RUNX1 block – inhibitors of human CBF-beta and RUNX1 interaction; Q01196+Q13951; AlphaScreen CBFb-His/RUNX1-biotin binding, biochemical; Potency, µM (titrated, usually from 59.8 µM), without a hit: top-dose activity, negative = inhibition, actives largely listed as inhibitors; 230,000 tested, under 10 active; AID 1477; further: % of control where 0% means no effect
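Read-out: AlphaScreen. Format: His-CBF-beta with biotinylated RUNX1 (30 nM each) preincubated 20 min, compound 15 min, Ni-chelate plus streptavidin beads 90 min; room temperature throughout.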
* marks the source's active call; other numbers are inactive results; u = inconclusive; x = no result shown; [ ] = another dose, or the depositor's remark. Unless noted, the call rests on the fitted dose curve; in most records, active means well fitted curve in the direction sought with a large enough effect; inconclusive means small, poorly fitted or top-dose-only effect, or another doubt; inactive means no such curve, though single readings can be large; an effect the other way counts as inactive or inconclusive.

SMILES	ERK EGF block	GoLoco inh red	CBFb RUNX1 block
Cc1cc2nc3c(=O)[nH]c(=O)nc-3n(CC(O)C(O)C(O)CO)c2cc1C (stereo unspecified)	-4%	14µM*	-2%
O=c1c(-c2ccc(Cl)cc2)nc2cnc(Nc3ccccc3)nc2n1C[C@H]1CCCO1	x	65%	x
NS(=O)(=O)c1cc2c(cc1Cl)N[C@H](Cc1ccccc1)NS2(=O)=O	x	4%[14.2 µM]	x
Cc1cccc2sc(NNC(=O)c3cc(-c4cccs4)nc4ccccc34)nc12	13µM*	14%	1%[2.36 µM]
CC1CCCC/C1=N/Nc1ccc([N+](=O)[O-])cc1[N+](=O)[O-] (stereo unspecified)	x	-10%	-6%
COCC(=O)N1CCc2nc(COc3ccccc3)c3c(c2C1)CO[C@@H](C)C3	x	6%[14.2 µM]	0%[13.1 µM]
CC1=C(C(=O)O)N2C(=O)[C@@H](NC(=O)[C@@H](N)c3ccccc3)[C@@H]2SC1	4%[25.7 µM]	-10%[21.6 µM]	-13%[21.7 µM]
O=C(O)c1cc(N(Cc2ccccc2O)Cc2cc(O)ccc2O)ccc1O	x	-23%	u
COc1cccc(CC(=O)N2CCc3nc(-c4ccccc4)c4c(c3C2)CO[C@@H](C)C4)c1	x	8%[14.2 µM]	4%[13.1 µM]
Cc1oc(-c2cccc3ccccc23)nc1CN1CCN(c2ncnc3ccccc23)CC1	32µM*	12%	0%
N#Cc1ccc(CS(=O)(=O)c2nnnn2C2CCCCC2)cc1	-16%	-3%	-7%
O=C(O)C[C@H](S)C(=O)O	x	6%[14.2 µM]	x
O=[N+]([O-])c1ccccc1N/N=C1\CC2CC=CC12 (stereo unspecified)	13µM*	0%	x
Oc1ccccc1Nc1nc(NCC2CCCO2)c2ccccc2n1 (stereo unspecified)	x	-1%	-11%
C#CCCCO/N=C1/C[C@@H](O)[C@@H](O)[C@@H]2[C@@H]3C(=O)N(CC)C(=O)[C@H]3CC[C@@H]12	x	x	10%[13.1 µM]
O=C(N/N=C1\CC2CC=CC12)c1ccccc1Cl (stereo unspecified)	-4%	7%	16%
C[C@H]1C=CC(=O)C[C@H]1c1c(F)cccc1Cl	x	x	3%
Cc1[nH]nc2oc(=O)c(CCO)c(C)c12	x	1%	1%
C[N+]1(CC(=O)OC2CCCCCCCCCCC2)CCCC1	3%	-36%	-1%
Cc1cc2nc(C)c(=O)n(C)c2cc1C	9%	1%	10%
Cc1cc(NC(=O)c2ccccc2F)on1	-3%	-1%	3%
C(=N\Nc1nc(-c2ccccc2)cs1)/c1ccncc1	-3%	8%	-3%
COc1ccc2c(c1)OC(=O)CC2c1ccccc1C (stereo unspecified)	x	8%[88.7 µM]	-2%[89.1 µM]
CC1=NN(c2ccccc2)C(=O)/C1=C/c1ccc[nH]1	18µM*	4%	x
Cc1ccc2ccccc2[n+]1CCCS(=O)(=O)[O-]	x	-14%	1%
SMILES	ERK EGF block	GoLoco inh red	CBFb RUNX1 block
Cc1ccccc1-n1c(C)cc(/C=N/Nc2ccc([N+](=O)[O-])cn2)c1C	x	3.2µM*	-15%
Nc1nc(NCCc2ccc(O)cc2)nc2nc(-c3ccco3)nn12	3%	11%	-2%
O=C(O)c1ccccc1-c1c2ccc(=O)cc-2oc2cc(O)ccc12	x	0.4µM*	0%
CC(=O)/C(C[N+]1(C)CCCCC1)=N\O	x	3.2µM*	10%
CCNc1ncc2nc(-c3cccc(C#N)c3)c(=O)n(Cc3cccc(OC)c3)c2n1	x	-11%	x
OC1(c2ccccc2Cl)NN=C2CCCCCN21 (stereo unspecified)	-13%	1%	3%
CC(C)Oc1ccccc1/C=N/Nc1ccccc1[N+](=O)[O-]	13µM*	11%	x
NCCC[C@@H](CC(=O)N[C@@H]1CCNC[C@H]1C(=O)N[C@H](CC(=O)N[C@@H](CCC(=O)O)CC(=O)O)Cc1ccccc1)NC(=O)C[C@H](Cc1ccccc1)NC(=O)[C@@H]1CCCC[C@H]1N	-3%	-3%	0%
C[C@@]12C[C@H](O)C3[C@H](CCC4=CC(=O)CC[C@]43C)[C@H]1CC[C@@H]2c1csc(N)n1 (stereo partly specified)	x	4%[14.2 µM]	x
COc1ccccc1N=Nc1[nH]c2ccc(C)cc2c1O	1%	3.5µM*	-13%
CCOc1ccc(NC(=O)NCCCn2c(C)nc3cc(C)c(C)cc32)cc1	x	-10%	-5%
COc1ccc(/C=N\Nc2ccccc2[N+](=O)[O-])c(C(=O)O)c1OC	-11%[57.5 µM]	9%	-30%
CC[n+]1cccc(-c2nc3ccccc3s2)c1	0%	10µM*	3%
Nc1[nH]n(-c2ccccc2)c(=O)c1N=Nc1ccc2c(c1)OCCO2	u	-2%	x
CCCCCS(=O)(=O)CCCCCCCCCCn1c(-c2ccc(O)cc2)c(C)c2cc(O)ccc21	14µM*	3%	-16%
O=C(O)C1(C(=O)O)CCN(S(=O)(=O)c2ccccc2)CC1	x	-1%[14.2 µM]	x
N[C@@H](COC(c1cccc(F)c1)c1ccccc1OCc1ccccc1)C(=O)O (stereo partly specified)	x	x	18%
C[N+]1=C2CCCCCN2C(O)(c2ccccc2)C1 (stereo unspecified)	x	14µM*	10%
COCCn1c(=O)c(-c2cccs2)nc2cnc(Oc3ccc(OC)cc3)nc21	u	18%	x
CCOC(=O)N1CCCN(/[N+]([O-])=N/Oc2ccc([N+](=O)[O-])cc2[N+](=O)[O-])CC1	x	x	4%
CCN(CC)CCOCCOC(=O)C(CC)(CC)c1ccccc1 (tested in a mixture with another compound)	x	9%	x
O[C@@H](c1cc(-c2ccc(Cl)cc2)nc2ccccc12)C1CCCCN1 (stereo partly specified)	x	1%[14.2 µM]	x
O=C1C(O)=C(O)C(=O)C(O)=C1O	-1%	25µM*	u
c1ccc(-c2cn(-c3ccccc3)c3[n+]2CCS3)cc1	-2%	-13%	15%
CC(C)C[C@@H](CC(=O)N[C@@H](CCC(=O)O)CC(=O)O)NC(=O)[C@@H]1CCCC[C@H]1NC(=O)C[C@H](CCCN)NC(=O)C[C@H](Cc1ccccc1)NC(=O)[C@@H]1CNCC[C@H]1N	0%	3%	10%
SMILES	ERK EGF block	GoLoco inh red	CBFb RUNX1 block
CC(C)Oc1ccc(-c2nc(NCC3CCCO3)c3ccccc3n2)cc1 (stereo unspecified)	32µM*	4%	2%
CCc1oc(C(=O)O)cc1CN(CC)CC	x	8%	3%
Oc1cccc(-c2nc3ccccc3s2)c1	x	-3%	8%
Cc1ccc2ccc(C)[n+](CCCS(=O)(=O)[O-])c2c1	-17%	7.9µM*	-8%
Cc1cccc(NC(=O)CSCc2nc3c(nnn3Cc3ccc(F)cc3)c(=O)[nH]2)c1C	7%	-9%	-11%
O=S(=O)(c1cccc(NC(=S)N2CCN(c3ccc(F)cc3)CC2)c1)C(F)F	u	10%	-9%
Oc1ccccc1Nc1nc(NCc2ccco2)c2ccccc2n1	32µM*	10%	-3%
Brc1ccc2c(c1)c1cc(Br)ccc1n2CC1CO1 (stereo unspecified)	7%	-1%	4%
Cc1nc(NC2CCCCC2)c2nc(-c3ccccc3)n(CCCN3CCOCC3)c2n1	6%	4%	0%
Nc1nc2c(nc(Br)n2C2O[C@H]3COP(=O)(O)O[C@@H]3C2O)c(=O)[nH]1 (stereo partly specified)	5%	14%	4%
Cc1ccc(N/C(N)=N/c2nc(C)cc(C)n2)cc1	3%	9%	-4%
